Screening results from PubChem.
TTR transcr act: increases transthyretin transcription. SH-SY5Y TTR promoter Gaussia luciferase, luminescence; 100% = recombinant luciferase protein wells. activation, % at 16.7 µM. actives 1.3% (n = 92,000);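 active = activation above the mean of all tested compounds plus 3 SD, cut at about 9.5% in these data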;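 note: cells exposed to compounds for one day before reading; 0% = median of all test compound wells on the plate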
HuH7 TTR inh: HuH7 TTR transcription inhibition, counter-screen; shares compounds with TTR transcr act; HuH7 TTR promoter-Gaussia luciferase reporter, luminescence; inhibition, % at 16.7 µM; actives 4% (n = 1,100); AID 1117279;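 active = average inhibition above the solvent-only control wells' mean plus 3 SD, cut at about 15% in these data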;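 note: 0% = cells with DMSO only and 100% = cells with inhibitor control FD; inhibitors lower well luminescence so higher value means more inhibition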
TTR up confirm: human TTR transcription activation, confirmation; shares compounds with TTR transcr act; SHSY5Y TTR promoter Gaussia luciferase, luminescence; 100% = purified Lucia enzyme wells, no cells; activation, % at 16.7 µM; 1,100 tested, under 10 active; AID 1117280;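 active = mean activation above a set limit taken from the earlier primary screen, cut at about 11% in these data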;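 note: 0% = DMSO-treated cells and 100% = recombinant Lucia luciferase without cells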
Numbers without * were called inactive. The full list was thinned out, with hits kept by preference.

`CCn1c(SCC(=O)Nc2cccc(OC)c2)nnc1-c1ccc(Cl)cc1` gave TTR transcr act 1.
`COc1cc(/C=N/NC(=O)c2nnn(-c3nonc3N)c2C(C)C)ccc1OCc1ccccc1` gave TTR transcr act 0.
For CC#CC(=O)N[C@H]1CC[C@@]23CCCN2C(=O)CCC[C@H]3[C@H]1C the results were TTR transcr act -2.
CC(C)(C)c1cc(C(=O)Nc2ccc(F)cc2)n(Cc2ccc(F)cc2)n1 was read as TTR transcr act -2.
COc1ccc(S(=O)(=O)N2CCCOC2CNC(=O)C(=O)NCc2ccco2)cc1 (stereo not given) was read as TTR transcr act 0.
Screening O=C(Cc1c(O)c2ccccc2[nH]c1=O)NCc1ccccc1F returned TTR transcr act 14*, HuH7 TTR inh -18 and TTR up confirm 0.
For O=C(CSc1ccc2c(c1)OCCO2)NC(=O)Cc1ccccc1 the results were TTR transcr act -1.
Screening CN(Cc1ccccc1)C(=O)Cn1cccc1C(=O)c1ccccc1 returned TTR transcr act -1.
Screening O=C(Nc1ccc(N2CCN(C(=O)c3ccc(Cl)cc3)CC2)cc1)c1ccc2c(c1)OCCO2 returned TTR transcr act -6.
`CC(=O)N1C(C)(C)CC(=NOC(=O)c2ccccc2)CC1(C)C` gave TTR transcr act -1.
`CC1(c2ccccc2)NC(=O)N(CC(=O)N(c2ccccc2)C2CCS(=O)(=O)C2)C1=O` (stereo not given) gave TTR transcr act 14*, HuH7 TTR inh -17 and TTR up confirm 2.
`COCC(=O)N[C@H]1C[C@@H]2O[C@@H](CO)CC[C@@H]2O[C@@H]1CCc1ccc(-c2ccccc2)cc1` gave TTR transcr act 6.
`COc1cc(/C=C2\SC(=O)N(CCN)C2=O)ccc1OS(=O)(=O)c1cc(C)ccc1C` gave TTR transcr act -3.
Screening Cn1c(=O)[nH]c(NCCc2ccc(O)cc2)c([N+](=O)[O-])c1=O returned TTR transcr act 4.
Screening C=CCN1C(=O)[C@H](CC(=O)NCC2CCCCC2)[C@@]2(C(=O)OCC)CCCC=C12 returned TTR transcr act 0.
`O=C(NC(=S)NC1CCSC1=O)c1cccs1` (stereo not given) gave TTR transcr act 4.
COC[C@H]1CCCN1c1cccc2c1S(=O)(=O)N(C1CC1)CC[C@@H](C)O2 was read as TTR transcr act -1.
For COc1cccc(N2C(=O)CC(N3CCN(C(=O)c4ccco4)CC3)C2=O)c1 (stereo not given) the results were TTR transcr act -1.
For CC(CCc1ccccc1)NC(=O)Cc1ccc(Br)cc1 (stereo not given) the results were TTR transcr act 0.
For Cc1ccc(CN2CCCCC(NC(=O)c3c(F)cccc3F)C2=O)cc1 (stereo not given) the results were TTR transcr act -1.
For Cc1ccccc1C(=O)NC1CCCCN(Cc2cccc(Cl)c2)C1=O (stereo not given) the results were TTR transcr act -1.
Screening CCCC1CCC2(CCCN2CCOC(=O)Nc2ccc(OC)cc2)CC1 (stereo not given) returned TTR transcr act 1.
`N#CCCN(Cc1ccccc1)C(C(=O)NC1CCCCC1)c1cc2ccccc2o1` (stereo not given) gave TTR transcr act 0.
CC(C)Cc1nnc(NC(=O)CCN2C(=O)c3ccccc3C2=O)s1 was read as TTR transcr act 0.
For COc1ccc(-c2cn(CCO)c(-c3ccc(Cl)nc3)n2)cc1 the results were TTR transcr act -2.
`CCOC(=O)C(C)NC(=O)C(NC(=O)C1CCC(CC)CC1)C(C)C` (stereo not given) gave TTR transcr act 10*.
Screening COc1cc(OC)cc(C(=O)OCC(=O)Nc2ccc(N3CCCCC3)cc2)c1 returned TTR transcr act 12*, HuH7 TTR inh 0 and TTR up confirm 1.
CCCCn1c(SCc2c(C)noc2C)nc2cc(S(N)(=O)=O)ccc21 was read as TTR transcr act 16*, HuH7 TTR inh -24 and TTR up confirm 0.
For CC(C)OC(=O)c1cc(C(=O)c2cc(Cl)ccc2O)coc1=N the results were TTR transcr act 0.
`Cc1cc(C)c(C)c(S(=O)(=O)NCCCn2ccnc2)c1C` gave TTR transcr act 9.
CCOC(=O)[C@]12CCCC=C1N(Cc1ccc(OC)cc1)C(=O)[C@@H]2CC(=O)NCc1ccc(OC)c(OC)c1 was read as TTR transcr act -1.
Screening CCc1nnc(NC(=O)c2c(C)nn(-c3ccccc3)c2Cl)s1 returned TTR transcr act 22*.
CCOc1c2ccc(C(=O)NCCc3ccc(C)cc3)cc2nn1CC was read as TTR transcr act -3.
`Cc1cc(C)c(NC(=O)COC(=O)C2CCCO2)c(C)c1` (stereo not given) gave TTR transcr act 0.
`Cn1ncc([N+](=O)[O-])c1C(=O)Nc1ccc(-c2ccccc2)cc1` gave TTR transcr act -1.
For Cc1sc2ncnc(N3CCC(C(=O)Nc4ccc(Br)cc4Br)CC3)c2c1C the results were TTR transcr act 5.
`O=C(N1CCC(Cc2ccccc2)CC1)n1ncc(C(O)(c2ccccc2)c2ccccc2)n1` gave TTR transcr act -1.
`C[C@H]1[C@@H](NC(=O)/C=C/c2ccccc2)CC[C@@]23CCCN2C(=O)CCC[C@@H]13` gave TTR transcr act 0.
For Nc1[nH]c(C(=O)c2ccccc2)c(-c2cccc3ccccc23)c1C(=O)c1c(-c2ccccc2)[nH]c2ccccc12 the results were TTR transcr act -2.
For Cc1cc(C)c(C)c(C(=O)C(=O)c2ccccc2)c1 the results were TTR transcr act 3.
For NC(=O)c1ccc(NC(=O)c2ccc3c(c2)OCO3)cc1 the results were TTR transcr act 1.
Cc1csc(SCC(=O)NC23CC4CC(CC(C4)C2)C3)n1 was read as TTR transcr act 11*, HuH7 TTR inh -7 and TTR up confirm 1.
Screening CC(=NCCc1ccccc1)C1=C(O)COC1=O returned TTR transcr act 13*, HuH7 TTR inh -13 and TTR up confirm 0.
For CCOC(=O)c1cc(/C(C)=N/OC(=O)c2ccc(Cl)cc2)on1 the results were TTR transcr act 9.8*, HuH7 TTR inh -8 and TTR up confirm -1.
`O=C1c2cccn2CC2Cc3ccccc3N12` (stereo not given) gave TTR transcr act -1.
Screening COc1cccc(-c2cc(NC(C)=O)c3ncc(-c4ccc(OC)c(OC)c4)n3c2)c1 returned TTR transcr act 1.
`O=C(COc1ncnc2cc([N+](=O)[O-])ccc12)NC(=O)NC1CCCCC1` gave TTR transcr act 0.
